# 15-hLO inh: qHTS Assay for Inhibitors of 15-hLO (15-human lipoxygenase). Polyunsaturated fatty acid lipoxygenase ALOX15 (Homo sapiens), P16050. purified 15hLO-1, xylenol orange hydroperoxide absorbance. Potency, µM (highest dose often 57.1 µM), for inactives: at the highest dose activity change, negative = inhibition, actives largely listed as inhibitors. 1.4% of 74,000 active; further: on the % scale 0 is the no-effect control and ±100 the full control effect; nearly all actives have a fitted effect of over 55% in size
#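 Quantitative HTS in 25 mM Hepes pH 7.5 containing 0.01% Triton X-100: human 15hLO-1 at 40 nM, arachidonic acid at 50 uM, 6 min turnover. Product quantified via ferrous oxidation/xylenol orange, 573:405 nm absorbance ratio.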
# ERK AVP block: qHTS Assay for Inhibitors of the ERK Signaling Pathway using a Homogeneous Screening Assay. HEK293-V1b, vasopressin-stimulated pERK AlphaScreen. Potency, µM (series often up to 57.5 µM), for inactives: at the top dose activity, negative = inhibition, usual class: inhibitors. 0.99% of 72,000 active. AID 995, 2007; further: on the % scale 0 is the no-effect control and ±100 the full control effect; nearly all actives have a fitted effect of over 55% in size
#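 Overnight-seeded V1b-HEK293 cells in 1% FBS got compound, then vasopressin (25 nM final, 5 min, 37C), then lysis buffer. AlphaScreen detection of phospho-ERK; activity normalized to basal and full-stimulation controls.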
# CRE Fsk mod: Cell signaling CRE-BLA (Fsk stim); CHO CRE-bla reporter (cAMP response element driving beta-lactamase), forskolin EC10, beta-lactamase ratio; Potency, µM (series often up to 38.2 µM), without a hit: at the top dose activity change, negative = inhibition, most hits filed as activators; 2.5% of 71,000 active; active means well fitted activation curve with a large enough effect in the signal ratio, with a control signal flat, not every such curve was filed as active; inconclusive means small, poorly fitted or top-dose-only effect, or effect the other way, or a change in a side signal; the % refers to the signal ratio; further: % of control where 0% means no effect
#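 CRE-bla CHO cells stimulated with EC10 NKH 477 (water-soluble forskolin) and compound titrations, 3 h at 37C; beta-lactamase read with CCF4 after 2 h at room temperature. Activity from 460/530 nm emission ratio, AC50 values for positive or negative modulation.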
# 15-hLO-2 inh: qHTS Assay for Inhibitors of 15-hLO-2 (15-human lipoxygenase 2) | Polyunsaturated fatty acid lipoxygenase ALOX15B (Homo sapiens), O15296 | purified 15hLO-2, xylenol orange hydroperoxide absorbance | Potency, µM (series often up to 57.1 µM), inactives show at the top dose activity change, negative = inhibition, actives largely listed as inhibitors | 0.56% of 110,000 active; further: on the % scale 0 is the no-effect control and ±100 the full control effect; nearly all actives have a fitted effect of over 60% in size
# Target sequence (O15296 whole entry, looked up): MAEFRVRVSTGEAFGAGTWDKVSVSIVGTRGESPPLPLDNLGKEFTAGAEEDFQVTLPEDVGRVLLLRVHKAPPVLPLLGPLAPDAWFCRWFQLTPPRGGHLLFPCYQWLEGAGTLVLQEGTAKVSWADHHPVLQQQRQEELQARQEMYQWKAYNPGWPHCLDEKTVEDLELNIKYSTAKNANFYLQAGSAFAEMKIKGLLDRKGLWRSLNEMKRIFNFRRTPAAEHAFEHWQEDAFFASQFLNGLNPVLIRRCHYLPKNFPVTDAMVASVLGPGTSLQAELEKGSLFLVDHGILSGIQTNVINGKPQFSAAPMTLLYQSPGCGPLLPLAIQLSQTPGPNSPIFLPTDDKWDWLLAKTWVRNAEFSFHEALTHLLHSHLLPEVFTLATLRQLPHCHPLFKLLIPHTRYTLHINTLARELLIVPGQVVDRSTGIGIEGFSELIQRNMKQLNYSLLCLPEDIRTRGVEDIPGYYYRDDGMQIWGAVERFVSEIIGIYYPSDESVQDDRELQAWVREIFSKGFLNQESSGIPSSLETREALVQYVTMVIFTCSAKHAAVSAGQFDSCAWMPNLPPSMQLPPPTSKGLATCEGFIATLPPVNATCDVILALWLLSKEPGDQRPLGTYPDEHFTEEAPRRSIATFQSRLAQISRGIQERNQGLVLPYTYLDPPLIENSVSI
#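 Screening format was qHTS against 50 nM purified 15hLO-2 in Hepes pH 7.5 with detergent. Activity follows hydroperoxide formation from 45 uM arachidonic acid, measured as 573:405 nm absorbance ratio of the ferric-xylenol orange complex.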
# Numbers without * were called inactive; ? = inconclusive; / = not tested or not shown; [ ] = another dose, or the depositor's remark. Rows were chosen to be rich in hits. Some 3.2% of all compounds tested hit in one or more screens of this group. Unless noted, the call rests on the fitted dose curve; in most records, active means well fitted inhibition curve with a large enough effect; inconclusive means small, poorly fitted or top-dose-only effect; inactive means no such curve, though single readings can be large or run the other way. Potency means the concentration at half of the fitted maximal effect.
SMILES,15-hLO inh,ERK AVP block,CRE Fsk mod,15-hLO-2 inh
O=C(Cn1sc2ccccc2c1=O)NC12CC3CC(CC(C3)C1)C2,/,/,/,0.794µM*
CCC(C)Sc1nc2c(c(=O)[nH]c(=O)n2C)n1CCc1ccccc1 (configuration not stated),-2.3%,?,7.94µM*,/
Cc1ccccc1OCCCN1C(=O)C(=O)c2cccc(C)c21,?,-13.8%,?,25.1µM*
CC(C)CCn1c(SCC#N)nc2c(sc3ccccc32)c1=O,5.7%,1.7%,0.398µM*,/
C=C(C)Cn1c(SCC#N)nc2ccccc2c1=O,-11.1%,-6.9%,10µM*,-3.6%
COc1cccc(N2CCN(C(=O)c3ccc4nc(N5CCCCC5)sc4c3)CC2)c1,-10.9%,25.1µM*,2.3%,34.8%
Clc1ccccc1-c1ccc2ncnc(NC3CCNCC3)c2c1,9.6%,-20.9%,?,1.4%
C=CCNc1nc(Nc2ccc(OC)cc2)nc(OCC)n1,/,/,/,12.1%
c1cncc(-c2ccc3ncnc(NC4CCNCC4)c3c2)c1,11.4%,-12.6%,-2.7%,4.1%
Cc1ccc2[nH]c(=O)c(C(c3nnnn3CC3CCCO3)N3CCCc4ccccc43)cc2c1 (configuration not stated),1.26µM*,-19.7%,17.7%,-11.5%
CN1CCN(CCCNC(=O)c2cc3c(-c4ccc(Cl)cc4)nn(C)c3s2)CC1,-11.4%,-17.4%,?,23.7%
CCn1nc(NC(=O)c2ccccn2)c2cc3cccc(C)c3nc21,-0.5%,-6.2%,?,-3.3%
c1cncc(-c2cncnc2NC2CCNCC2)c1,31.6µM*,-19.0%,?,3.6%
O=C(c1ccc(Br)o1)N1CCN(c2ccc3nnc(-c4ccccc4)n3n2)CC1,15.8µM*,-29.0%,-9.8%,-6.0%
COC(=O)[C@H]1[C@@H]2C[C@H]3c4[nH]c5ccccc5c4CCN3C[C@@H]2CC[C@@H]1O,/,/,-10.2%,/
Cn1c(C(=O)N2CCCc3ccccc32)cc2c(=O)n3ccccc3nc21,-0.7%,16.1%,1.58µM*,-2.2%
Cc1ccc(S(=O)(=O)N[C@H]2COC(=O)[C@@H](C)COC(=O)C/C=C\[C@H]2C)cc1,-12.7%[11.4 µM],15.4%[11.5 µM],/,/
O=c1c2c([nH]c3ccccc13)C(=C1CCCC1)CC2,20µM*,/,/,-13.8%
CCC1=C2CC[C@H]3C(=O)N(CC(=O)OC)C(=O)[C@H]3[C@H]2[C@@]2(Cc3ccccc3)C(=NCCc3c[nH]c4ccccc34)OC(=O)N2C1=O,/,1.6%,/,-4.0%
O=C(O)c1cc(S(=O)(=O)N2CCOCC2)ccc1N1CCOCC1,/,/,/,-2.4%
Cn1nc(-c2ccc(Cl)cc2)c2cc(C(=O)N3CCOCC3)sc21,-15.1%,?,6.31µM*,1.2%
N#Cc1c(/N=C/c2ccco2)sc2c1CCC2,-7.5%,-9.5%,0.8%,-5.7%
CC(C)(C)C1CCC2(CC1)C(C#N)=C(SCC(=O)Nc1ccccc1)NC(=O)C2C#N (configuration not stated),/,/,/,-3.0%
Cc1cccc2cc3c(nc12)SC(=NCC1CCCO1)N(Cc1ccco1)C3 (configuration not stated),10µM*,?,?,-12.9%
C=CCN1C(=O)S/C(=C\c2ccc(N3CCOCC3)cc2C)C1=O,/,/,/,-3.2%
SMILES,15-hLO inh,ERK AVP block,CRE Fsk mod,15-hLO-2 inh
Cc1ccc(/C=N/c2sc3c(c2C#N)CCCCC3)o1,25.1µM*,?,-6.3%,-29.8%
Cc1ccc2[nH]c(-c3ccccc3)cc(=O)c2c1,1.1%[11.4 µM],-6.2%,1.58µM*,-5.6%
Cc1noc(C)c1-c1nccc(-n2ccnc2)n1,-29.3%,-29.9%,?,-1.8%
C[C@H](NC(=O)/C(C#N)=C/c1ccc(O)c(O)c1)c1ccccc1,0.251µM*,10µM*,?,?
COc1ccc(OC)c(Nc2cc(-c3ccccc3)nc(N)n2)c1,?,10µM*,?,15.7%
Cc1ccc(C2C(C#N)=C(N)Oc3n[nH]c(-c4cccs4)c32)s1 (configuration not stated),25.1µM*,-19.3%,-11.3%,-3.4%
COc1c(-c2coc3cc4c(cc3c2=O)CC(O)C(C)(C)O4)ccc2c1C=CC(C)(C)O2 (configuration not stated),-12.4%,3.16µM*,/,?
CCCn1c(-c2ccc(F)cc2)nc2c(NC3CC4CCC(C3)N4C)nc(C)nc21 (configuration not stated),9.2%,14.6%,-1.7%,5.4%
